From PubChem BioAssay AID1259372 (The Scripps Research Institute Molecular Screening Center, 2018)
About 760 (16%) of roughly 4,700 compounds were called active. These entries were drawn from the full list. Unmarked numbers belong to inactive results.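 The calls were made as follows: active = inhibition above a cutoff derived from the DMSO control wells (cut at about 28% in these data); inactive = the rest.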

Molecular target: Microphthalmia-associated transcription factor (Homo sapiens) (UniProt O75030)
Test: MITF inhibitors, retest of hits, confirmation, biochemical, AlphaScreen, triplicate (AID 1259372)
Conditions: AlphaScreen MITF homodimerization, biotin/His-MITF beads; at 2.6 µM; stronger effect = higher value

Microphthalmia-associated transcription factor (Homo sapiens), sequence (O75030 whole entry, looked up): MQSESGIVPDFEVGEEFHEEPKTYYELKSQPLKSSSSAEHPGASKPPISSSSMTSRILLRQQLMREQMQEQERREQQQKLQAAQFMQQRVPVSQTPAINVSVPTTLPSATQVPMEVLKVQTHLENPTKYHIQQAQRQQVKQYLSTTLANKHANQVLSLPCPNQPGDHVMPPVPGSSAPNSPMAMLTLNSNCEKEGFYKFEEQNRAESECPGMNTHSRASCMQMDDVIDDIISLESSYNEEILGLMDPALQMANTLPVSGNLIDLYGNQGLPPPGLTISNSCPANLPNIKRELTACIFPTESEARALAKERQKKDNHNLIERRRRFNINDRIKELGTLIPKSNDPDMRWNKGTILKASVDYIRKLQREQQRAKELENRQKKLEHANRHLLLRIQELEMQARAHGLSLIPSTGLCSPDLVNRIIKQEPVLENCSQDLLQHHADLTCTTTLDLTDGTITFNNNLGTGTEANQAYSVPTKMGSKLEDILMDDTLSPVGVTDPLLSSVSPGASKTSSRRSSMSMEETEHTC

SMILES | inhibition
COc1cccc(CN2CCN(CCCc3ccccc3)CC2CCO)c1 (configuration not stated) | -0.58%
Cc1nnc(N2CCC(Cc3ccccc3)CC2)c2ccccc12 | 2.32%
Cc1ccc(OCCCCNCCN2CCOCC2)c(Br)c1 | 5.77%
O=C(c1cccc(Cl)c1)N1CCN(Cc2cccnc2)CC1 | 16.8%
C=CCc1cc(C)ccc1OCCCn1ccnc1 | -1.07%
Clc1ccc(CN2CCN(CC3CC=CCC3)CC2)cc1 (configuration not stated) | -2.27%
CCNc1nc(NCC)nc(C(=O)O)n1 | 54.9% (active)
Cc1n[nH]c(=O)nc1N/N=C/c1cccs1 | 35.1% (active)
COc1ccc(CN2CCC(C(=O)N3CCN(Cc4ccccc4)CC3)CC2)cc1 | 13.8%
N#Cc1ccc(/C=N/NC(=O)c2cc([N+](=O)[O-])cc([N+](=O)[O-])c2)cc1 | 3.87%
COc1cccc(OC)c1C(=O)N1CCN(Cc2ccccc2F)CC1 | 6.68%
Cc1cc(C(C)(C)C)ccc1OCCN1CCNCC1 | -3.14%
c1cc2c(cc1CN1CCN(C3CCCC3)CC1)OCO2 | -0.1%
COCCCN1C(=O)c2cccc3c(C(=O)c4ccccc4)ccc(c23)C1=O | 10.4%
CCCCCOc1ccc(OC(=O)c2ccc(-c3ccc(CCC)cn3)cc2)cc1 | 4.5%
COc1cccc(-c2ncnn2-c2sc3c(c2C#N)CCCCC3)c1 | -10.4%
O=[N+]([O-])c1ccccc1CN1CCN(Cc2ccccc2C(F)(F)F)CC1 | 3.85%
CN1CCC(N2CCN(c3ccccc3Cl)CC2)CC1 | 10.4%
COc1ccc(COCC(O)CNCC(C)(C)CN(C)C)cc1OC (configuration not stated) | 3.01%
Clc1cccc(CN2CCN(C3CCCC3)CC2)c1 | 12.9%
COc1ccc(CN2CCN(Cc3ccccc3C(F)(F)F)CC2)cc1OC | 24.4%
CC[C@@H]1NC(=O)[C@H]2CN(C(=O)NCc3ccccc3)CCN2C1=O | 73.6% (active)
CCc1ccc(NC(=O)CS(=O)CC(=O)NCCCc2ccccc2)cc1 (configuration not stated) | 44.5% (active)

SMILES | inhibition
COc1ccc(CN2CCN(Cc3ccccc3OC)CC2)cc1Br | 5.52%
CC(C)(C)n1nnnc1C(c1ccc2ncccc2c1)N1CCSCC1 (configuration not stated) | 20.3%
O=C(O)C1C2C=CC(O2)C1C(=O)Nc1nccs1 (configuration not stated) | -0.18%
c1cc2c(cc1CNc1nc(Nc3ccc(N4CCOCC4)cc3)c3ncn(C4CCCCC4)c3n1)OCO2 | 71.3% (active)
CCS(=O)(=O)N1CCN(C2CCCCC2C)CC1 (configuration not stated) | -1.17%
CN(C)CC(C)(C)CNCc1nnc(-c2ccccc2)o1 | -4.13%
COc1ccccc1CN1CC(C)OC(C)C1 (configuration not stated) | -2.69%
COc1ccc(CN2CCCC(C(=O)N3CCCCC3)C2)cc1 (configuration not stated) | -32.4%
COC(=O)C(C)CN1CCN(Cc2ccc3c(c2)OCO3)CC1 (configuration not stated) | 1.84%
CCN(CC)CCN1COc2c(cc(Cl)c3cccnc23)C1 | 107% (active)
CCN1CCN(CCCOc2ccc(C(C)=O)cc2OC)CC1 | 1.36%
CCCS(=O)(=O)N1CCN(Cc2ccc(OC)c(OCc3ccccc3)c2)CC1 | -0.41%
Cc1ccccc1NC(=O)NCCOc1cc(N2CCCC2)ncn1 | 6.75%
COc1ccc(C(=O)COC(=O)CNS(=O)(=O)/C=C/c2ccc(C)cc2)cc1OC | 7.42%
CN(CCC(=O)O)Cc1cccc(Cl)c1 | -8.04%
O=S(=O)(c1ccc(F)cc1)N1CCN(Cc2ccccc2C(F)(F)F)CC1 | 3.94%
CN(CCc1ccccn1)Cc1cccnc1 | 8.93%
O=C(CN1CCN(CC(=O)c2ccco2)CC1)Nc1ccc(Cl)c(Cl)c1 | 10.7%
COc1ccc(C(=O)NCCN2CCN(c3nc4c(C)c(C)ccc4s3)CC2)cc1 | -5.73%
CCN1CCN(CCOc2ccc(-c3ccccc3)cc2)CC1 | 9.66%
O=C(c1ccc2c(c1)C(=O)N(Cc1cccnc1)C2=O)c1ccc2c(c1)C(=O)N(Cc1cccnc1)C2=O | 51.2% (active)
O=[N+]([O-])c1ccccc1CN1CCN(Cc2cccnc2)CC1 | 14.6%
COc1cc(CN2CCN(Cc3ccccc3Br)CC2)cc(OC)c1 | 9.11%

SMILES | inhibition
O=C(CNCc1cccnc1)Nc1ccc(C(=O)N2CCCCC2)cc1 | 7.91%
COc1ccc(Br)cc1CN1CCN(C(=O)c2cccnc2)CC1 | 8.4%
COc1ccc(CN2CCN(Cc3cccnc3)CC2)cc1OCc1ccccc1 | 3.98%
COc1cccc(C(=O)N2CCN(Cc3cc(OC)c(OC)cc3OC)CC2)c1 | 0.86%
COc1cc(CN2CCN(Cc3cc(OC)c(OC)cc3OC)CC2)cc(OC)c1 | 7.67%
COc1ccc(Cn2nnc(C(=O)Nc3cccc(Cl)c3)c2N)cc1 | 8.84%
O=C(OCCN1CCOCC1)c1c(Cl)nc2sccn12 | 9.99%
COc1ccc(NC(=O)CN2CCN(C)CC2)c(OC)c1 | 13%
COc1ccc(CN2CCN(Cc3cccc(Br)c3)CC2)c(OC)c1 | 8.87%
CCN(CC(=O)NCc1ccc(Cl)cc1)Cn1nnc2ccccc21 | 0.75%
CCN(CC)C(=O)C1CCCN(Cc2cccc(Cl)c2)C1 (configuration not stated) | -2.94%
COc1cccc(/C=C(\C#N)c2nc3ccccc3[nH]2)c1OCc1ccc(Cl)cc1Cl | 0.99%
Cc1ccc(NC(=O)CNCCCSc2ccccc2)cc1C | 14.7%
CCc1ccc(OCCCCn2ccnc2)cc1 | -7.12%
C=CCNCCOCCOc1cc(C)ccc1C(C)(C)C | 7.1%
Cc1ccc(C)n1C(Cc1ccccc1)C(=O)O (configuration not stated) | 17%
Fc1cccc(Cl)c1Cn1nnc(-c2ccncc2)n1 | 13.6%
CCN(CCN(C)C)Cc1c(Cl)cccc1Cl | -9.82%
Cn1c(=NC(=O)COc2ccccc2)sc2cc(S(C)(=O)=O)ccc21 | 4.53%
O=S(=O)(c1ccc(Br)cc1Cl)N1CCN(CCc2ccncc2)CC1 | 11.6%
CCOc1ccc(CN2CCCN(C)CC2)cc1 | 5.9%
COc1cccc(CN2CCN(C(=O)c3ccccc3F)CC2)c1 | -1.9%
CSc1nnc(SCc2nc3sc(C(=O)O)c(C)c3c(=O)[nH]2)s1 | 14.3%

SMILES | inhibition
COc1cccc(CN2CCN(Cc3ccc(C(F)(F)F)cc3)CC2)c1OC | 1.8%
c1ccc(CCCCNc2nccc(Nc3ccncn3)n2)cc1 | -1.64%
COc1ccc(NC(=O)c2cc3n(n2)C(C(F)(F)F)CC(c2ccc(OC)c(OC)c2)N3)cc1OC (configuration not stated) | -8.79%
CC(C)CO/N=C1\C[C@@H](O)[C@@H](O)[C@@H]2[C@@H]3C(=O)N([C@@H](C)c4ccccc4)C(=O)[C@@H]3CC[C@@H]12 | 3.51%
O=C1NC(c2ccccc2[N+](=O)[O-])C(C(=O)c2cccs2)C(O)(C(F)(F)F)N1 (configuration not stated) | 4.8%
Cc1cc(OCCN2CCN(C)CC2)ccc1C(C)C | -2.72%
Cc1cccc(OCCN2CCNCC2)c1C | -3.54%
CCCS(=O)(=O)N1CCN(Cc2ccccc2Br)CC1 | 7.16%
Cc1cc(NC(=O)/C=C/C(=O)N(CC(=O)NC2CCCC2)c2ccc(F)cc2)no1 | 10.1%
CCN1CCN(CCOCCOc2ccccc2OCc2ccccc2)CC1 | 2.12%
COc1cc(OC)c(OC)cc1CN1CCN(Cc2ccc(F)cc2)CC1 | -1.09%
N#Cc1nc(COc2cccc(Cl)c2)oc1NCCCn1ccnc1 | 43.8% (active)
CS(=O)(=O)N1CCN(Cc2cccc(Cl)c2)CC1 | -2.19%
O=C(c1ccccc1)N1CCN(C2CCCC2)CC1 | -3.05%
Cc1cc(S(=O)(=O)Nc2ccc3c(c2)OCCO3)ccc1-n1cnnn1 | 5.76%
Cn1c(-c2ccc(F)cc2)cnc1NCc1cccnc1 | -19.5%
COc1cc(CN2CCN(Cc3ccccc3Cl)CC2)cc(OC)c1OC | 9.37%
Cc1ccc(C)c(OCCN2CCOCC2)c1C | 15.2%
CC1(C)CC(=O)C2=C(C1)Nc1ccccc1N(C(=O)Cc1ccccc1)C2c1ccc(-c2ccc([N+](=O)[O-])cc2)o1 (configuration not stated) | 12.3%
COc1ccc(C(=O)N2CCN(Cc3ccccc3C(F)(F)F)CC2)cc1OC | 3.61%
COc1cc2nc(-c3cccc(C(C)=O)c3)nc(N)c2cc1OC | -8.94%
O=[N+]([O-])c1ccccc1S(=O)(=O)N1CCN(C2Cc3ccccc3C2)CC1 | 4.35%
CC(C)(C)NCCOCCOc1ccc(Cl)c(Cl)c1 | 4.77%

SMILES | inhibition
Cc1nc(NC2CC2)cc(-c2ccc(F)cc2)n1 | 12%
NC(=O)COC(=O)/C=C/c1ccc(I)o1 | 57.8% (active)
COc1cc(CN2CCN(Cc3cccnc3)CC2)cc(OC)c1OC | 6.15%
Cc1cc(NC(=O)CSc2ccc(-c3ccccn3)nn2)no1 | 49% (active)
COc1cc(N2CCOCC2)ccc1Nc1cc(Nc2ccccc2-n2cccn2)c(C(F)(F)F)cn1 | 31.5% (active)
COc1cc(CN2CCN(Cc3ccc(C)cc3)CC2)c([N+](=O)[O-])cc1OC | 6.72%
CN(CCc1ccccn1)CC(=O)N1CCc2ccccc21 | 12.3%
Cc1ccc(CN2CCN(Cc3ccncc3)CC2)cc1 | 15.2%
O=C(O)CCCCCNC(=O)/C(=C\c1ccco1)NC(=O)c1ccccc1 | 25.9%
CC1CN(CCOc2ccccc2[N+](=O)[O-])CC(C)O1 (configuration not stated) | 6.95%
CCN(C(=O)Cc1nc(N)n[nH]1)C1(C(=O)Nc2ccccc2)CCCCC1 | 105% (active)
CC1CCCC(N2CCN(Cc3ccccc3Cl)CC2)C1 (configuration not stated) | -6.77%
CN(C)c1cccc(Nc2ccc(-c3cccc(C=O)c3)cn2)c1 | 65.7% (active)
CC(=O)c1ccc(NC(=O)C(C)NCc2ccc(C)cc2)cc1 (configuration not stated) | 3.11%
c1ccc(Oc2cccc(OCCCCn3cncn3)c2)cc1 | -15.6%
Cc1ccc(C(C)C)c(OCCN2CCNCC2)c1 | -8.7%
CC(c1ccccn1)N(CCN(C)C)C(=S)Nc1ccccc1F (configuration not stated) | 19.9%
c1cc2c(cc1CN1CCN(C3CCCCC3)CC1)OCO2 | -2.28%
N#Cc1ccc(OCC(=O)Nc2nc(-c3ccccn3)cs2)cc1 | 22.3%
Brc1cccc(CN2CCN(Cc3cccnc3)CC2)c1 | 5.44%
